# PubChem BioAssay (NCATS)
# Results filed as inconclusive are left out. Where a call stands in place of a potency, no number is given. Unmarked numbers belong to inactive results. Calls of active or inactive are those of the source. Calls follow the shape of the dose curve; as a rule, active = well fitted inhibition curve with a large enough effect; inconclusive = small, poorly fitted or top-dose-only effect; inactive = flat fitted curve, though single readings scatter.
# How the values were obtained:
# Assay in all cases: qHTS profiling for inhibitors of Plasmodium falciparum proliferation (AID 504749); also: nearly all actives have a fitted effect of over 60% in size
# Conditions in all cases: P. falciparum in erythrocytes, SYBR Green DNA, 72 h; series mostly up to 28.7 µM
# [1] = test system: PC26
# Method in brief: (§1)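 Three-day growth assay of blood-stage parasites in erythrocytes (0.3% parasitemia, 2.5% hematocrit) at 37 C, 5% CO2, quantified by SYBR Green DNA staining after overnight detergent lysis.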
# [2] = test system: PC49
# Method in brief: as §1
# [3] = test system: SC27B
# Method in brief: as §1
# [4] = test system: TAB109
# Method in brief: as §1
# [5] = test system: TAB113
# Method in brief: as §1
# [6] = test system: TAB165
# Method in brief: as §1
# [7] = test system: W2
# Method in brief: as §1
# Potency is read from the fitted curve at half-maximal effect.
SMILES,Potency [1],Potency [2],Potency [3],Potency [4],Potency [5],Potency [6],Potency [7]
C=CCSSSCC=C,inactive,inactive,inactive,inactive,inactive,inactive,inactive
CC(NNC(=O)c1ccccc1)c1ccccc1 (stereo not drawn),inactive,inactive,inactive,inactive,inactive,inactive,inactive
O=C1C(=O)c2ncccc2-c2cccnc21,1.07 µM (active),3.55 µM (active),2.82 µM (active),1 µM (active),1.78 µM (active),0.794 µM (active),1.07 µM (active)
C[C@@H]1CCC2[C@@H](C)[C@@H](O)O[C@@H]3O[C@@]4(C)CC[C@@H]1[C@@]23OO4 (stereo partly drawn),0.0027 µM (active),0.0003 µM (active),0.002 µM (active),0.001 µM (active),0.0011 µM (active),0.0009 µM (active),0.0005 µM (active)
CC(C)=O,inactive,inactive,inactive,inactive,inactive,inactive,inactive
COC(F)(F)C(Cl)Cl,inactive,inactive,inactive,inactive,inactive,inactive,inactive
Nc1c(N=Nc2ccc(-c3ccc(N=Nc4cc(S(=O)(=O)O)c5ccccc5c4N)cc3)cc2)cc(S(=O)(=O)O)c2ccccc12,inactive,inactive,inactive,inactive,inactive,inactive,inactive
C[C@]12CCC(=O)C=C1CC[C@@H]1[C@@H]2[C@@H](O)C[C@@]2(C)[C@H]1CC[C@]2(O)C(=O)COP(=O)(O)O,inactive,inactive,inactive,inactive,inactive,inactive,inactive
O=C(O)c1cc(O)c2c(c1)[O][Bi][O]2,inactive,inactive,inactive,inactive,inactive,inactive,inactive
NC(=O)c1ncn(C2OC(CO)C(O)C2O)n1 (stereo not drawn),inactive,inactive,inactive,inactive,inactive,inactive,inactive
Nc1ncnc2c1ncn2[C@@H]1O[C@H](COP(=O)(O)OP(=O)(O)OP(=O)(O)O)[C@@H](O)[C@H]1O,inactive,inactive,inactive,inactive,inactive,inactive,inactive
CC1=C(/C=C/C(C)=C/C=C/C(C)=C/C=C/C=C(C)/C=C/C=C(C)/C=C/C2=C(C)CCCC2(C)C)C(C)(C)CCC1,inactive,inactive,inactive,inactive,inactive,inactive,inactive
O=C(O)CN(CCN(CC(=O)O)CC(=O)O)CC(=O)O,inactive,inactive,inactive,inactive,inactive,inactive,inactive
CCCC(=O)O[C@]1(C(=O)CCl)[C@H](C)C[C@@H]2[C@H]3CCC4=CC(=O)C=C[C@]4(C)[C@@]3(F)C(=O)C[C@@]21C,3.01 µM (active),10 µM (active),2.82 µM (active),3.16 µM (active),2.51 µM (active),2 µM (active),1.51 µM (active)
CCC(=O)NCCC1CCc2ccc3c(c21)CCO3 (stereo not drawn),inactive,inactive,inactive,inactive,inactive,inactive,inactive
CCCCCCCC(=O)O,inactive,inactive,inactive,inactive,inactive,inactive,inactive
COC(C(=O)C(O)C(C)O)C1Cc2cc3cc(OC4CC(OC5CC(O)C(O)C(C)O5)C(O)C(C)O4)c(C)c(O)c3c(O)c2C(=O)C1OC1CC(OC2CC(OC3CC(C)(O)C(O)C(C)O3)C(O)C(C)O2)C(O)C(C)O1 (stereo not drawn),2.69 µM (active),inactive,0.178 µM (active),0.158 µM (active),0.141 µM (active),0.141 µM (active),0.426 µM (active)
CO[C@H]1C[C@@H]2CC[C@@H](C)[C@@](O)(O2)C(=O)C(=O)N2CCCC[C@H]2C(=O)O[C@H]([C@H](C)C[C@@H]2CC[C@@H](OCCO)[C@H](OC)C2)CC(=O)[C@H](C)/C=C(\C)[C@@H](O)[C@@H](OC)C(=O)[C@H](C)C[C@H](C)/C=C/C=C/C=C/1C,2.13 µM (active),5.01 µM (active),1.41 µM (active),1.78 µM (active),1.12 µM (active),1.12 µM (active),0.757 µM (active)
CCOC(C)=O,inactive,inactive,inactive,inactive,inactive,inactive,inactive
